Experimental data: PubChem BioAssay
Calls of active or inactive are those of the source. No rule for the calls is given here.

What was measured:
[1] = system: Botulinum neurotoxin type F light chain protease (Clostridium botulinum); experiment: Botulinum neurotoxin type F light chain protease inhibition, multiplex microsphere flow cytometry, validation set (AID 588459); conditions: multiplex microsphere protease substrate cleavage assay, at 10 µM, stronger effect = higher value
[2] = target: Botulinum neurotoxin type A (Clostridium botulinum) (UniProt P0DPI0); experiment: BoNT/A light chain protease inhibitors, biochemical, multiplex microsphere flow cytometry, validation set (AID 588460); conditions: at 10 µM, stronger effect = higher value
[3] = target: Lethal factor (Bacillus anthracis) (UniProt P15917); experiment: Lethal factor protease inhibitors, Bacillus anthracis, multiplex microsphere cleavage assay, validation set (AID 588461); conditions: flow cytometry, at 10 µM, stronger effect = higher value

Measured: inhibition

COC(=O)c1cc(COc2ccc3ccc(=O)oc3c2)c(C)o1
inactive: [1] -0.4% | [2] -1.4% | [3] 1%

COc1cc(C)nc(-n2nc(C)cc2OC)n1
inactive: [1] 0.2% | [2] -1.5% | [3] -4.9%

CC(NC(=O)OCc1ccccc1)C(=O)N1CC(O)CC1C(=O)O (stereo unspecified)
inactive: [1] 3.2% | [2] -0.7% | [3] 1.4%

CC1=CC(=O)c2ccccc2C1=O
inactive: [1] -2.1% | [2] -0.1% | [3] 6.7%

O=C(O)CCCCCN1C(=O)C(=O)/C(=C(/O)c2ccccc2)C1c1ccccc1 (stereo unspecified)
inactive: [1] 0.2% | [2] 0.9% | [3] -6.7%

COc1cccc(N2C(=O)CC(c3c[nH]c4ccccc34)C2=O)c1 (stereo unspecified)
inactive: [1] 1.4% | [2] 2.4% | [3] -2%

Cc1ccc(-n2ncc3c(Nc4cccc(C(=O)O)c4)ncnc32)cc1
inactive: [1] 0.7% | [2] -1.1% | [3] 1.7%
